# An excerpt weighted towards active compounds, which were near 21% of everything screened.
# Cycloheximide cs = counter-screen hit for Shiga toxin inhibitors, cycloheximide; cell reporter, cycloheximide protein synthesis inhibition counterscreen; max response, %; 300,000 tested, 12% active; in the data active means max response mostly above about 13%, no sharp cut-off; inactive means mostly below about 14%; further: read at 38.3 µM for the half of the compounds with a filed dose; 0% is about no effect
# Pf growth 96h = P. falciparum growth inhibition at 96 hours. P. falciparum luciferase reporter growth, 96 h. Potency, µM (top dose mostly 28.7 µM), for inactives: at the top dose activity change, negative = inhibition, actives largely listed as inhibitors. 320,000 tested, 6.9% active; active means well fitted inhibition curve with a large enough effect; inconclusive means small, poorly fitted or top-dose-only effect, or another doubt; inactive means no such curve, though single readings can be large or run the other way; further: potency means the concentration at half of the fitted maximal effect; on the % scale 0 is the no-effect control and ±100 the full control effect
#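 Readout is luminescence from an integrated firefly luciferase in P. falciparum. Red cells, 2% hematocrit and 0.05% parasitemia final, were cultured with compound through two parasite generations (96 hours) at 37 C, 5% CO2.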
# Shiga toxin inh = Shiga toxin inhibition; inhibition, % at 38.7 µM; Vero cells, Shiga toxin protein synthesis inhibition reporter; 290,000 tested, 9.2% active; in the data active means inhibition mostly above about 28%, no sharp cut-off; inactive means mostly below about 43%; further: 0% is about no effect
# Pf growth 48h = P. falciparum growth inhibition at 48 hours (one generation); P. falciparum luciferase growth in erythrocytes, 48 h; Potency, µM (series often up to 28.7 µM), inactives show top-dose activity change, negative = inhibition, hits mostly inhibitors; 310,000 tested, 5.9% active; active means well fitted inhibition curve with a large enough effect; inconclusive means small, poorly fitted or top-dose-only effect, or another doubt; inactive means no such curve, though single readings can be large or run the other way; further: potency means the concentration at half of the fitted maximal effect; on the % scale 0 is the no-effect control and ±100 the full control effect
#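 Compounds are pin-transferred into medium, infected erythrocytes (2% hematocrit, 0.1% parasitemia final) are added, and plates sit one parasite generation at 37 C in 5% CO2. Detection reagent is then added and luminescence measured.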
# NS1 inh = influenza NS1 inhibition | Potency, µM (series often up to 46.1 µM), for the others: at the highest dose activity, positive = more growth | 270,000 tested, 0.4% active; further: potency means the concentration at half of the fitted maximal effect; actives are rising curves; nearly all actives have a fitted effect of over 50% in size
#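 In this qHTS, NS1 from influenza A is expressed in budding yeast, where it slows growth. Cells are switched from glucose to 2% galactose medium (pH 6.0, -URA), treated with compound, and growth recovery is read at OD600.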
# NS1 inh valid = influenza NS1 function inhibition validation | shares compounds with NS1 inh | influenza NS1 function cell assay, 15-point titration | activity change, negative = inhibition, % at 32.9 µM | 1,400 tested, under 10 active | AID 492980; further: 0% is about no effect
# The depositor's hits bear a star; ? = inconclusive; . = not tested or not shown; [ ] = dose if it differs, or a comment. Unless noted, the call rests on the fitted dose curve.
SMILES,Cycloheximide cs,Pf growth 96h,Shiga toxin inh,Pf growth 48h,NS1 inh,NS1 inh valid
Cc1cc(C)c(NC(=O)C(C)c2cccc(C(=O)c3ccccc3)c2)c(C)c1 (configuration not stated),-1.9,?,-21.4,2.9%,18.2%,.
CCn1c(SCC(=O)O)nnc1-c1cc2c(C)nn(-c3ccccc3)c2s1,-4.2,7.5%,-14.1,13.2%,?,8.0
COC(=O)Nc1nnc(-c2ccncc2)s1,3.1,.,5.4,16.1%,-35.0%,.
COC(=O)c1ccccc1-n1c(C)nc(=O)c(-c2ccccc2)c1C,-2.6,19.8%,-10.1,21.5%,2.7%,.
C[C@H]1c2cccc(O)c2C(O)=C2C(=O)[C@]3(O)C(O)=C(C(N)=O)C(=O)C(N(C)C)[C@@H]3[C@@H](O)C21 (some centres not stated),.,.,.,.,7.08µM*,-10.7
COC(=O)[C@@]1(Cc2ccc(F)cc2)[C@H]2c3cc(C(=O)N4CCCC4)n(CCc4c[nH]c5ccc(OC)cc45)c3C[C@H]2CN1C(=O)c1ccccc1,-2.0,1.04µM*,-15.0,?,12.6µM*,15.7
C=CCn1c(-c2oc3nc(-c4ccccc4)cc(-c4ccccc4)c3c2N)n[nH]c1=S,15.0,?,-2.9,?,1.12µM*,-7.2
O=C(CSc1ccc(-c2ccco2)nn1)Nc1ccccc1F,21.3,-28.7%,0.4,6.2%,-4.6%,.
O=C1/C(=C/c2cccnc2)Oc2cc(OS(=O)(=O)c3ccc(Cl)cc3)ccc21,13.6,-28.1%,9.8,.,3.55µM*,30.9
O=C(NC1CC1)c1ccc(CS(=O)(=O)c2c(Cl)cccc2Cl)o1,-2.1,25.8%,27.5,.,4.47µM*,6.3
O=C(NNc1nc2c(F)cccc2s1)c1cc(=O)c2ccccc2o1,12.9,43.0%,13.0,31.7%,-11.7%,.
COC(=O)Cn1c(CN2CCC(Cc3ccccc3)CC2)nc2c1c(=O)n(C)c(=O)n2C,-1.2,34.4%,-12.7,?,?,-34.2
CC(=O)c1c(C)[nH]c(C(=O)OCC(=O)N2CCc3ccccc32)c1C,24.1*,0.0%,33.2,33.2%,4.47µM*,14.3
NC1=NC(=O)/C(=C/c2cccc(-c3ccc(S(N)(=O)=O)cc3)c2)S1,-0.9,83.1%,-10.5,38.9%,6.4%,.
Cc1ccc(NNC(=O)c2ccno2)c(C)c1,-1.9,?,20.1,4.0%,-4.0%,.
O=C(O)c1cc(NS(=O)(=O)c2ccc(NCc3ccccc3)c([N+](=O)[O-])c2)cc(C(=O)O)c1,-2.1,11.8%,-5.3,2.9%,14.1µM*,33.2
COc1ccc(/C=C(/NC(=O)/C=C/c2ccccc2)C(=O)O)cc1,-1.4,49.8%,-5.6,16.5%,.,.
Cc1ccc(NC(=S)/N=C(\N)Nc2nc(C)c3ccccc3n2)cc1C,21.6*,2.33µM*,20.0,11.7µM*,11.2µM*,-24.3
COc1ccc(OC)c(S(=O)(=O)n2nnc3ccccc32)c1,-1.0,?,-2.9,16.3%,?,-38.1
Cc1c(NC(=O)C(C)OC(=O)c2cc(-c3cccc4ccccc34)nc3ccccc23)c(=O)n(-c2ccccc2)n1C (configuration not stated),-3.2,23.3%,-14.2,-2.2%,11.2µM*,6.7
N#Cc1ccc(-c2ccc(OCC(O)Cn3nnc4ccccc43)cc2)cc1 (configuration not stated),2.0,?,-2.5,?,-191.7%,.
O=c1cc(O)c2sc3nc(-c4ccccc4)cc(C(F)(F)F)c3c2[nH]1,6.9,?,20.0,?,?,2.3
CS(=O)(=O)N1CCc2cc(-c3csc(NC(=O)Cc4cccs4)n3)ccc21,8.8,97.1%,16.5,-23.2%,11.2µM*,19.2
COc1ccccc1/C=C(\NC(=O)c1ccc(OC)c(OC)c1)C(=O)Nc1ccc([N+](=O)[O-])cc1,-2.5,?,-6.2,-3.5%,12.6µM*,12.8
COc1ccc(C(=O)N2CCNC(=O)C2CC(=O)Nc2cc(Cl)ccc2OC)cc1 (configuration not stated),-5.8,2.2%,-4.3,-1.2%,16.3%,.
SMILES,Cycloheximide cs,Pf growth 96h,Shiga toxin inh,Pf growth 48h,NS1 inh,NS1 inh valid
COc1ccc2ccccc2c1CNCCN1CCOCC1,3.2,-25.5%,-6.8,?,1.8%,.
COc1ccc(C(=O)N/C(=C\c2ccccc2)C(=O)Nc2cccc(C(=O)O)c2)cc1,0.7,?,0.8,7.6%,10µM*,4.4
Cc1[nH]c2ccc(-c3nnc(SCC(=O)NCc4ccco4)n3Cc3ccccc3)cc2c1C,8.2,?,8.9,.,3.55µM*,-11.7
COc1cc(C(=O)NCCc2ccc(S(N)(=O)=O)cc2)cc(OC)c1OC,-1.7,-13.2%,-2.4,15.1%,?,1.1
O=C(NCc1ccc2c(c1)OCO2)C12CN(Cc3ccccc3)CC1C(c1cccc([N+](=O)[O-])c1)=NO2 (configuration not stated),-0.9,?,1.7,9.28µM*,12.6µM*,-11.5
Cc1ccc(NS(=O)(=O)c2cccc(C(=O)NCCc3c[nH]c4ccccc34)c2)c(C)c1,6.1,?,-4.7,?,11.2µM*,32.1
Cc1cc2cc(CNC(=S)Nc3ccc(OC(F)(F)F)cc3)ccc2[nH]1,-3.7,2.5%,-11.5,1.4%,?,16.1
O=C(c1ccc(C(F)(F)F)cc1)N1CCC(=O)N(C(COCc2ccc(C(F)(F)F)cc2)Cc2ccccc2)CC1 (configuration not stated),14.7,9.28µM*,22.3,?,?,-18.2
O=C(C[n+]1cc2ccccc2c2ccccc21)c1ccccc1,9.8,.,-11.9,-70.8%,?,3.7
Clc1cccc(CN2CCN(Cc3nc(CCc4ccccc4)no3)CC2)c1,0.5,?,-7.1,4.3%,-4.1%,.
Cc1cccc(NC(=O)CCN2C(=O)C3C4C=CC(C4)C3C2=O)c1 (configuration not stated),8.6,.,-19.2,26.6%,3.7%,.
Cc1cc(NC(=O)c2noc3c2CCCCC3)nn1Cc1ccc(Cl)cc1,11.0,5.6%,33.3,28.6%,-8.2%,.
O=C(Nc1nc(-c2ccco2)c(-c2ccco2)s1)C1CC(=O)N(c2ccc3c(c2)OCCO3)C1 (configuration not stated),12.3,15.8%,-0.2,1.0%,10µM*,14.7
O=[N+]([O-])c1cc(S(=O)(=O)Nc2ccccc2)ccc1N1CCN(c2ccc(O)cc2)CC1,-3.3,?,7.9,-13.4%,14.1µM*,5.6
CN(Cc1ccccc1)S(=O)(=O)c1ccc(N2CCOCC2)nc1,-3.7,23.8%,-4.2,8.1%,-6.1%,.
Cc1ccccc1Cn1nc(C)c(NC(=O)/C=C/c2cnn(C)c2C)c1C,-3.8,?,-2.2,?,-3.8%,.
CC(C)(C)c1nc(N2CCN(C(=O)c3ccco3)CC2)c2nnn(Cc3ccccc3Cl)c2n1,-3.1,.,3.3,1.65µM*,12.6µM*,?

# Assay outcomes: PubChem BioAssay, National Center for Advancing Translational Sciences (NCATS)
